A selection: hits, their analogues and other compounds. The true share with any hit is near 6.8%.
Abs 340nm: compounds absorbing at 340 nm; AID 708; fold change at 10 µM; 65,000 tested, under 10 active; compound absorbance at 340 nm, fold over control;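 active = at 10 µM dose, initial 340 nm absorbance at least 2 fold that of control wells; inactive = change under 2 fold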;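 also: initial absorbance extrapolated from kinetic A340 decline of NADH oxidation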
Autofluor 339: intrinsic fluorescence of library compounds, ex339/em460 – biochemical, MLSMR library, data from DPM-DC assay, artefact control, profiling panel; fluorescence fold increase at 10 µM; AID 709; compound autofluorescence, ex339/em460 nm, NADH buffer; hits give high values; 1 = no-compound wells, NADH background; hit rate 5.5% among 65,000;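 active = at 10 µM, mean starting fluorescence two-fold or more over control wells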;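 also: signal is the first read of a kinetic run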
NADH coupling: inhibition of NAD/NADH coupling enzymes, library profiling; coupled PK/LDH NADH assays, four targets; IC50, µM (highest dose often 10 µM); hit rate 0.02% among 65,000; AID 774;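 active = single-dose screening hits from any of four coupled enzyme assays that gave an IC50 when retested across doses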;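 also: the DPM-DC format reads NADH fluorescence rather than 340 nm absorbance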
DPM-DC inhibit: S. pneumoniae DPM-DC inhibition; calls only at 10 µM; purified DPM-DC, PK/LDH coupled NADH fluorescence; hit rate 0.49% among 65,000;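 active = the 320 compounds with the highest percent inhibition in the single-dose primary screen, excluding strongly autofluorescent ones, cut at about 32% in these data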;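 also: kinetic rate of NADH fluorescence loss reporting ADP formed by the decarboxylase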
Spn PMK inh: inhibitors of Streptococcus pneumoniae phosphomevalonate kinase | inhibition, % at 10 µM | purified PMK, PK/LDH-coupled NADH absorbance 340 nm | hit rate 0.49% among 65,000;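 active = top-ranked compounds by inhibition in the single 10 µM screen, taking a fixed number of the strongest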
Spn MK inh: blocks S. pneumoniae mevalonate kinase. purified MK, PK/LDH-coupled NADH absorbance 340 nm. inhibition, % at 10 µM. hit rate 0.48% among 65,000. AID 555;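 active = ranked among the strongest by inhibition in the single 10 µM screen, a fixed top-ranked set picked for dose follow-up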
Large screens that a line does not name were inactive.

COc1ccc(N2C(C)=CS/C2=C(/C#N)c2nnc(N3CCOCC3)n2-c2ccccc2)cc1	DPM-DC inhibit active, Spn PMK inh 74, Spn MK inh 78
Cc1cccc(CN(C)CCc2ccccn2)c1	Spn MK inh 44
Cc1sc2nc3n(c(=O)c2c1C)Cc1ccccc1-3	Autofluor 339 3.74 (not shown: DPM-DC inhibit)
CCN(CC)CCN1C(=O)c2ccccc2NC1c1cccc(F)c1 (centres undefined)	Autofluor 339 2.07 (not shown: DPM-DC inhibit)
CCOc1ccccc1N1CCN(S(=O)(=O)c2cccc3nsnc23)CC1	none
COc1ccc(-c2nc(C#N)c(NCCN(C)C)o2)cc1	Autofluor 339 2.1 (not shown: DPM-DC inhibit)
CN1CCc2c(sc3c2c(=O)n(-c2ccccc2)c2nnc(SCc4ccccc4F)n32)C1	none
COc1ccc2c(c1)c(C(=O)CNc1nc(C)cs1)c(C)n2C	Spn PMK inh 27.0
COC(=O)c1c(-c2ccccc2)csc1NC(=O)c1ccco1	Autofluor 339 4.9 (not shown: DPM-DC inhibit)
CCCC(=O)Nc1nn(CCC)c2nc3ccccc3cc12	none
Cc1[nH]n(CCC#N)c(=O)c1CC(=O)N1CCN(c2ccccc2)CC1	none
CCOC(=O)c1c(C)nc2c(C#N)cnn2c1C	Autofluor 339 2.35
CCCCN(Cc1cc2cc(OC)ccc2[nH]c1=O)C(=O)c1ccccn1	Autofluor 339 2.5 (not shown: DPM-DC inhibit)
CC(=O)Nc1ccc2nc(-c3ccccn3)[nH]c2c1	Autofluor 339 3.73 (not shown: DPM-DC inhibit)
CN1CC(=O)NC1=NC(=O)C12CC3CC(CC(C3)C1)C2	DPM-DC inhibit active
COCCn1c(-c2ccc(-c3ccccc3Cl)o2)nc2c1c(=O)[nH]c(=O)n2CC(C)C	Autofluor 339 2.1 (not shown: DPM-DC inhibit)
CCCn1cnc2c(cnn2-c2ccc(F)cc2)c1=O	Spn PMK inh 27.0
COc1cc(-c2nc3ccccn3c2NCC2CCCO2)ccc1O (centres undefined)	Autofluor 339 3.68 (not shown: DPM-DC inhibit)
CCn1c2ccccc2c2cc(CN3CCN(C(=O)c4ccco4)CC3)ccc21	Spn PMK inh 30.0, Spn MK inh 54.0
COc1cccc(CNC(=O)C(CCSC)NS(=O)(=O)c2ccc3c(c2)oc(=O)n3C)c1 (centres undefined)	none
Cn1c2c(c(=O)n(C)c1=O)C(c1ccccc1OC(F)F)C1=C(CCCC1=O)N2 (centres undefined)	Autofluor 339 3.99
CSc1nnnn1-c1cccc(O)c1	none
Cc1c(Cl)cccc1Nc1ccccc1C(=O)O	none
Cc1ccc2nc(NCCO)nc(-c3ccccc3)c2c1	Autofluor 339 5 (not shown: DPM-DC inhibit)
COc1ccc(OC)c(C(=O)c2coc3ccc(O)cc23)c1	none
CCn1c(=N)c(C(=O)OC)cc2c(=O)n3ccccc3nc21	Autofluor 339 3.71 (not shown: DPM-DC inhibit)
CCCCn1nc(NC(=O)c2cccs2)c2cc3ccccc3nc21	Autofluor 339 2.2 (not shown: DPM-DC inhibit)
Cc1cccc(S(=O)(=O)c2c(N)n(/N=C/c3ccco3)c3nc4ccccc4nc23)c1	Autofluor 339 3.15
CCn1c2ccccc2c2cc(C3C(C#N)=C(C)NC(C)=C3C#N)ccc21	Autofluor 339 4.8 (not shown: DPM-DC inhibit)
Cc1ccc(-c2noc(CCC(=O)NCCN3CCOCC3)n2)cc1	none
CCN(CC)c1nc2ccccc2nc1C(C#N)C(=O)NCCCOC (centres undefined)	Autofluor 339 2.4
COC(=O)c1[nH]c2ccc(C)cc2c1NC(=O)CN1CCC(C)CC1	none
COc1ccccc1-c1cc(C(=O)Nc2ccc(F)cc2F)no1	Autofluor 339 2.12
CCCCn1nc(NC(=O)c2cccs2)c2cc3cc(OC)ccc3nc21	Autofluor 339 3.6 (not shown: DPM-DC inhibit)
CN1CC=C2C(C#N)=C(N)C(C#N)(C#N)C(c3cccc(Cl)c3Cl)C2C1 (centres undefined)	none
CC(NC(=O)NC12CC3CC(CC(C3)C1)C2)C1CCCO1 (centres undefined)	none
CC(=O)C(C)Oc1ccc2c3c(c(=O)oc2c1)CCCC3 (centres undefined)	Autofluor 339 2.1 (not shown: DPM-DC inhibit)
Cc1cc(C)n(-c2nc3ccccc3c(=O)n2OCC(=O)Nc2c(C)cccc2C)n1	none
C=CCNc1nc2c3ccccc3n(C(C)=O)c2s1	none
O=C(Nc1ccc(N2CCOCC2)c(Cl)c1)c1ncn[nH]1	none
CN1CCN(Cc2cc(=O)oc3cc4c(cc23)CCC4)CC1	none
COc1ccc(CN2CCN(C(=O)c3ccco3)CC2)cc1OCc1ccccc1	Spn MK inh 52.0
COc1ccccc1NC(=O)NCCCN1CCN(c2cccc(Cl)c2)CC1	none
COCCNC(=O)c1ccc2c(=O)n(CCOC)c(=O)[nH]c2c1	none
O=C(CC1Nc2ccccc2NC1=O)NC1CCCCC1 (centres undefined)	Autofluor 339 2
CN(C)c1ccc(-c2nnn(CC(=O)N3c4ccccc4CCc4ccccc43)n2)cc1	Autofluor 339 2.61
COc1ccccc1C1CC(c2ccc(C)cc2)Nc2ncnn21 (centres undefined)	none
CCOc1ccc(CCNC(=O)C2CCN(c3nn4c(=O)cc(C)nc4s3)CC2)cc1OCC	none
Cc1cccc(OCCc2nnc(N)s2)c1C	none
CCc1cc(=O)oc2c(CN3CCN(C)CC3)c(O)c(Cl)cc12	Autofluor 339 2.47 (not shown: DPM-DC inhibit)
COc1cc(NC(=O)c2cc3ccccc3o2)c(OC)cc1Cl	Autofluor 339 2.2 (not shown: DPM-DC inhibit)
Clc1ccc(-n2nnnc2SCc2c(-c3ccccc3)nc3sccn23)cc1	none
COc1ccc(-c2cc3nc4c(c(=O)n3[nH]2)CCC4)cc1	Autofluor 339 2.1 (not shown: DPM-DC inhibit)
CCc1c(C)c2ccc(OCC(=O)OC(C)C)c(C)c2oc1=O	Autofluor 339 3.6 (not shown: DPM-DC inhibit)
O=C(Cn1cc2c(n1)CCCC2)N1CCCc2ccccc21	none
CCCCCNC(=O)C(C#N)c1nc2ccccc2nc1N1CCCC1 (centres undefined)	Autofluor 339 2.4
COc1ccc(OC)c2c(C)cc(N3CCCN(C)CC3)nc12	Autofluor 339 2.24 (not shown: DPM-DC inhibit)
Cc1[nH]c2ccccc2c1C(O)CN1CCN(c2cccc(C(F)(F)F)c2)CC1 (centres undefined)	none
CCc1ccc2[nH]c(=O)c(CN(CCN(CC)CC)C(=O)NC3CCCCC3)cc2c1	none
CCN(CC)C(=O)CSc1nc(C)cc(-c2cccs2)c1C#N	none
Cc1nn(-c2ccc(F)cc2)c2sc(C(=O)OC3CCOC3=O)cc12 (centres undefined)	Autofluor 339 2.1 (not shown: DPM-DC inhibit)
CCCOC(=O)c1cc(=O)[nH]c2ccccc12	Autofluor 339 2.3
COc1cccc(N(C(=O)CNC(=O)c2ccco2)C(C(=O)NC2CCCCC2)c2ccncc2)c1 (centres undefined)	none
Cc1ccc2[nH]c(=O)c(CN(CC3CCCO3)C(=O)c3ccco3)cc2c1 (centres undefined)	none
CC1(C)CC(=O)c2cc(OCC(=O)NCCCN3CCN(c4ccccc4F)CC3)ccc2O1	Autofluor 339 3.42 (not shown: DPM-DC inhibit)
CCn1c(=O)cc(OCC(=O)N2CCCC2)c2ccccc21	none
COC(=O)c1[nH]c2cc(OC)c(OC)cc2c1NC(=O)CN1CCN(Cc2ccccc2)CC1	Autofluor 339 3.7 (not shown: DPM-DC inhibit)
CCC(=O)c1ccc(OCC(=O)Nc2nn3cnnc3s2)cc1	none
COc1ccc2oc(C(=O)C3CC3)c(N)c2c1	Autofluor 339 2.07
COc1ccc2c(CC(=O)OCC(=O)c3ccc(F)cc3)coc2c1	none

Assay outcomes deposited in PubChem BioAssay by SRMLSC.
